The campaign covered roughly 1,200 compounds. About 250 (21%) were called active. Cut-off read from the data, not from the text of the source: active = inhibition above about 20%; inactive = the rest. Not all results are given here.

Sequence of Neuropeptide Y receptor type 1 (Homo sapiens) (P25929 whole entry, looked up): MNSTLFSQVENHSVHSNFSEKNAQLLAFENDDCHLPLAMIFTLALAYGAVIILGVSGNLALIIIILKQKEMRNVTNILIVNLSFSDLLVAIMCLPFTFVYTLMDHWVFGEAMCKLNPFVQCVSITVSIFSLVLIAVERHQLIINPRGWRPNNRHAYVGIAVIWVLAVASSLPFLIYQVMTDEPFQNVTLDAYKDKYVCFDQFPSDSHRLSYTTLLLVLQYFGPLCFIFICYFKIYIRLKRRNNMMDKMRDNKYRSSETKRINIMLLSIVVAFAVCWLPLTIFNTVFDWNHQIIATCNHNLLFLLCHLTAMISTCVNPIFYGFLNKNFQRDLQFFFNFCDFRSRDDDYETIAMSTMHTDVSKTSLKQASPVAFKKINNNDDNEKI

The assay addresses Neuropeptide Y receptor type 1 (Homo sapiens) (UniProt P25929). The experiment in a line: blockers of human NPY-Y1 signalling – HEK293-CNG cells, membrane potential fluorescence, triplicate, confirmation (AID 1254).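 Note: 0% = vehicle with agonist plus stimulus and 100% = stimulus alone without agonist.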 The settings on record: cAMP, at 3.6 µM, stronger effect = higher value, NPY challenge against isoproterenol-raised cAMP.
In the case of `OCC1(CCc2ccccc2)CCN(Cc2ccc3nsnc3c2)CC1`, the inhibition was 9.69% (inactive). As to `CCCC(=O)Nc1nc2ccc(NC(=O)c3c(F)c(F)c(OC)c(F)c3F)cc2s1`, the inhibition is 6.69% (inactive). On to `Cc1ccc(Cn2c(NC(=O)c3ccco3)nc3ccccc32)cc1`, for which the inhibition was 17.4% (inactive). Turning to `Cc1ccc(C(=O)N/C(=C/c2ccc(-c3cccc([N+](=O)[O-])c3)o2)C(=O)NCCCN(C)C)cc1`, the inhibition is 9.75% (inactive). Take `CCS(=O)(=O)n1nc(-c2ccccc2)nc1SCc1ccccc1`: the inhibition was 13.5% (inactive).

Consider `Cc1ccc(-c2cc(C(=O)N3CCc4ccccc4C3)no2)cc1`, for which the inhibition was 10.9% (inactive). Turning to `COc1ccccc1C1C2=C(COC2=O)Nc2cc3c(cc21)OCO3` (stereo not drawn), the inhibition is 2.86% (inactive). As for `COC(=O)c1ccc(COC(=O)c2c(C)nn(Cc3ccccc3Cl)c2Cl)o1`, the inhibition is 7.48% (inactive).

In the case of `CC(=O)N1CC(C)c2scc(C)[n+]2-c2ccccc21` (stereo not drawn), the inhibition is -0.57% (inactive). With `COC(=O)c1ccc(C(NC(=O)OCc2ccccc2)/C(C)=C/[C@@H](C)C(=O)NCc2ccc(OC)c(OC)c2)cc1` (stereo partly drawn), the inhibition is 15.9% (inactive). As for `CC(Nc1nc(N2CCN(CCO)CC2)nc2ccccc12)c1ccccc1` (stereo not drawn), the inhibition is 4.06% (inactive). Take `CCOC(=O)N1CCN(S(=O)(=O)c2ccc(C(=O)Nc3ccc(F)cc3F)cc2)CC1`: the inhibition is 2.56% (inactive).

`Cc1ccc(N2C(=O)C3N=NN(CC(=O)N4N=C(c5cccc6ccccc56)CC4c4ccccc4)C3C2=O)cc1` (stereo not drawn): the inhibition is 0.57% (inactive). For the compound `COc1ccc(-c2[nH]nc(-c3ccccc3)c2-c2nc3ccccc3[nH]2)cc1`, the inhibition was 13.6% (inactive). On to `CCc1ccc(CNC(=O)C2CCCN(c3nc4ccccc4o3)C2)cc1` (stereo not drawn), for which the inhibition was 13.2% (inactive). With `CCCCn1nc(C(=O)N2CCc3ccccc32)c2ccccc2c1=O`, the inhibition was 3.55% (inactive).

On to `O=C(CSc1nc2cc3c(cc2c(=O)n1CCC1=CCCCC1)OCO3)NCc1ccco1`, for which the inhibition was 4.77% (inactive). For the compound `COc1ccc(CCN(C(=O)COc2ccccc2)c2nc(-c3ccccc3)cs2)cc1OC`, the inhibition was 13.1% (inactive).

For `CCOC(=O)c1nn(-c2cccc(C)c2)cc1C(=O)c1ccccc1`, the inhibition is 5.58% (inactive).

For the compound `CCOC(=O)CSc1nc2c(sc(=S)n2CCc2ccccc2)c(=O)n1Cc1ccco1`, the inhibition is 18.3% (inactive). `c1ccc(-c2ccccc2OCCN2CCCCC2)cc1`: the inhibition was 4.72% (inactive). For the compound `CN(C)CCCCCN(C)Cc1cc2ccccc2o1`, the inhibition is 9.51% (inactive). For the compound `Cc1cc(C(C)(C)C)oc1C(=O)N(CC(=O)NC1CCCC1)Cc1ccc(Cl)cc1`, the inhibition is 25.8% (active).

Consider `CS(=O)(=O)N1CCCC(C(=O)N2CCOCC2)C1` (stereo not drawn), for which the inhibition is -0.5% (inactive). For the compound `O=C(NCCc1ccc2c(c1)OCCO2)c1cc2ccccc2o1`, the inhibition is 13.2% (inactive). Consider `CCCCCCC(=O)Nc1nc(C)c(-c2csc(Nc3cccc(OC)c3)n2)s1`, for which the inhibition was 17.8% (inactive). As to `Cc1ccc(/C=N/NC(=O)COc2ccccc2-c2ccccc2)cc1`, the inhibition was 11.6% (inactive). On to `Cc1ccccc1Nc1scc(-c2ccc(Br)cc2)[n+]1-c1ccccc1C`, for which the inhibition is 18.4% (inactive). As to `CCN1CCN(CCNC(=O)c2ccc(/C=C3/Sc4ccccc4N(Cc4cccc(C)c4)C3=O)cc2)CC1`, the inhibition is 14.5% (inactive). Take `O=C(Cc1cccs1)N(CC1CCCO1)C1(C(=O)NC2CCCCC2)CCCCC1` (stereo not drawn): the inhibition was 9.42% (inactive).

Turning to `Cc1ccc(C(=O)C[n+]2cc(-c3ccccc3)n3c2CCCCC3)cc1`, the inhibition is 22.1% (active).

For `Cc1ccc2nc(-c3ccccn3)cc(C(=O)Nc3ccc4c(c3)OCO4)c2c1`, the inhibition is 27% (active). Consider `CC(C)Cn1cnc2c1c(=O)n(CC(O)c1ccccc1)c(=O)n2CC(C)C` (stereo not drawn), for which the inhibition is -1.75% (inactive). For `CC(Oc1ccc2ccccc2c1)C(=O)NNC(=S)NC(=O)c1ccco1` (stereo not drawn), the inhibition is 10.5% (inactive).

On to `OC(COCCC12CC3CC(CC(C3)C1)C2)CN1CCCCC1` (stereo not drawn), for which the inhibition was 3.08% (inactive).

Turning to `COc1cc2c(C(=O)N3CCN(C)CC3)c(CSc3ccccc3)n(C)c2cc1Br`, the inhibition was 20.6% (active). For `O=C(c1cc(-c2ccc(O)cc2)on1)N1CCCc2ccccc21`, the inhibition was 2.54% (inactive).

Take `Fc1ccc(-c2nnc(CSc3nnc(-c4ccc5c(c4)OCO5)o3)o2)cc1`: the inhibition is 10.1% (inactive). For `CC(C)(C)NCc1cc(Br)ccc1OC1CCCC1`, the inhibition is 21.6% (active).

For the compound `Cc1ccc(SCCC(=O)OCC(=O)Nc2ncc(Cl)cc2Cl)cc1`, the inhibition was 5.19% (inactive). For the compound `CC(=O)OC(C)C[N+](C)(C)C` (stereo not drawn), the inhibition was 15.3% (inactive). `NC(N)=N/N=C/c1ccc(OCc2ccc(Cl)cc2Cl)cc1`: the inhibition was 11.7% (inactive). Turning to `CCCOC(=O)c1[nH]c2c(c1C)C(=O)CC(c1cccs1)C2` (stereo not drawn), the inhibition is 7.07% (inactive). For the compound `O=C(CN1CCN(c2ncc(C(F)(F)F)cc2Cl)CC1)Nc1ccc2c(c1)OCO2`, the inhibition was 12.4% (inactive). For the compound `CCCOc1ccc2c3c(c(=O)oc2c1OCCC)CCC3`, the inhibition is 5.13% (inactive). In the case of `O=C(NCCCN1CCOCC1)c1cnn2c(-c3ccccc3)cc(-c3ccccc3)nc12`, the inhibition was 25% (active). In the case of `C/C(=N\NC(=S)NCc1ccccc1)c1ccc(Cl)cc1`, the inhibition was 4.98% (inactive). Consider `O=C1c2cccnc2C(Nc2ccc(S(=O)(=O)N3CCCCCC3)cc2)N1Cc1ccccc1` (stereo not drawn), for which the inhibition is 0.2% (inactive). In the case of `COc1ccc(C(=O)CSc2nnc(COc3ccccc3)n2Cc2ccco2)cc1`, the inhibition was 5.39% (inactive). Take `Oc1ccc(-c2[nH]ncc2-c2nc3ccccc3s2)c(O)c1`: the inhibition was 53% (active). In the case of `O=C(/C=C/c1ccco1)Nc1cccc(-c2nc3ccccc3[nH]2)c1`, the inhibition is 2.58% (inactive). For `Cc1nc(-c2ccccc2)sc1C(=O)/C=C/c1ccccc1`, the inhibition is 7.83% (inactive). Regarding `CC1CN(CCCOc2ccccc2-c2ccccc2)CC(C)O1` (stereo not drawn), the inhibition is 2.5% (inactive). Turning to `c1ccc2c(NC3C4CC5CC(C4)CC3C5)nc(N3CCOCC3)nc2c1` (stereo not drawn), the inhibition is 25.2% (active). Regarding `CCCSc1nc(NCc2ccco2)c2c3c(sc2n1)COC(C)(CC)C3` (stereo not drawn), the inhibition was 10.4% (inactive). `Cc1cc(C)c2[nH]c(=O)c(CN(Cc3ccccc3)C(=S)NCCCN(C)C)cc2c1`: the inhibition was 15.2% (inactive). Take `CCOC1CCCCC1NS(=O)(=O)c1ccc(Cl)cc1` (stereo not drawn): the inhibition is -0.15% (inactive). Consider `COc1cccc(CNCCc2c[nH]c3ccccc23)c1OCc1ccccc1F`, for which the inhibition was 9.73% (inactive).

For the compound `Clc1ccccc1-c1cc(COc2ccc3ccccc3c2)no1`, the inhibition was 13.6% (inactive). To `COC(=O)C1=C(Nc2ccc(C)cc2)C=C(C)C(C(=O)OC)C1c1ccc(F)cc1` (stereo not drawn) belongs 19% (inactive); to `O=S(=O)(O)c1nc2ccccc2n1Cc1ccc(Cl)cc1`, 5.94% (inactive); to `CCC(=O)c1c[nH]c(C(=O)NCC2CCCO2)c1` (stereo not drawn), 0.28% (inactive). `CCCCCCCCn1c2c(c(=N)c3c1CCC3)CCCC2`: the inhibition was 64.7% (active).

For the compound `O=C(CSc1nnnn1C1CCCC1)Nc1ccc2c(c1)OCCO2`, the inhibition is 10.8% (inactive). Take `CCCCc1c(O)nc2n(c1=O)CCS2`: the inhibition is 1.41% (inactive). On to `COc1ccccc1N1CCN(C(=O)CN(Cc2ccc(Cl)cc2)S(C)(=O)=O)CC1`, for which the inhibition was 11.6% (inactive). `COc1ccc(C2Nc3ccccc3C(=O)N2Cc2ccccc2)cc1Cn1nnc2ccccc21` (stereo not drawn): the inhibition is 11.8% (inactive). Take `COc1ccc(C(c2nnnn2C2CCCCC2)N2CCN(c3ccccc3F)CC2)cc1` (stereo not drawn): the inhibition was 15% (inactive).

The values above are taken from PubChem BioAssay AID1254 (The Scripps Research Institute Molecular Screening Center, 2008).
